Rows were chosen to be rich in hits. Some 2.9% of all compounds tested hit in one or more screens of this group.
N-glyco inh = increase of ERlucT glycosylation luciferase signal, primary screen, N-linked glycosylation inhibitor project, D54 ERlucT cells, luminescence, set 2; AID 588692, 2011; 360,000 tested, 0.23% active; reporter increase, % at 12.5 µM; D54 ERlucT glycosylation luciferase reporter, 24 h; percent of 100 nM tunicamycin response;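 active means mean luciferase reporter signal, scaled so untreated is 0 and the glycosylation-blocking control 100, at or above a set limit in every replicate; inconclusive means mean reaches the limit but not every replicate does; inactive means mean below the limit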;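 further: luciferase carries N-glycosylation sites so blocking glycosylation raises the light; 0% = median of neutral control wells and 100% = median of 100 nM tunicamycin wells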
Wnt bcat act = Wnt/beta-catenin pathway activators, primary screen, cell-based, plate reader, single point; Wnt/beta-catenin reporter cell assay, activator; activation, % at 9.35 µM; 300,000 tested, 1.2% active; in the data active means activation above about 30%, passing the limit was not always enough; inconclusive means no clear call, values can overlap the other calls;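 further: 0% = neutral control wells and 100% = positive control wells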
esBAF inh = Bmi1 luciferase reporter increase in mESCs, primary screen, esBAF inhibitor project, mouse ES cells, Bmi1 luciferase knock-in, single point; 24 h; 100% = twice the neutral-well signal; 350,000 tested, 2% active; reporter increase, % at 12.5 µM; in the data active means activation above about 40%; inconclusive means no clear call, values can overlap the other calls;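 further: 0% = median of the plate's neutral control wells and 100% = double that signal; a rise in the Bmi1 reporter signal indicates esBAF inhibition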
Vif inh = HIV Vif self-association inhibitors, primary screen, imaging, HEK293T, single point; HEK293T cells, Vif self-association by quenched fluorescence, 24 h; inhibition, % at 7.49 µM; 340,000 tested, 0.35% active; in the data active means inhibition above about 50%, passing the limit was not always enough; inconclusive means no clear call, values can overlap the other calls; inactive means below about 31%
MITF TRPM1 HTS = activators of MITF-driven TRPM1 promoter reporter, primary screen, cell-based, SK-MEL-5, luciferase, single point. SK-MEL-5 TRPM1-promoter luciferase, 24 h; % of positive control, neutral wells = 0. activation, % at 12.5 µM. 300,000 tested, 0.75% active;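 active means mean activation of at least 80% with every replicate also reaching 80%; inconclusive means mean reaches 80% but some replicate falls short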;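 further: 0% = neutral control wells and 100% = parthenolide positive control wells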
PvdQ inh = P. aeruginosa PvdQ acylase inhibitors, primary screen, biochemical, fluorescence, plate reader and imaging, single point; PvdQ acylase [Pseudomonas aeruginosa LESB58]; purified PvdQ acylase; inhibition, % at 10 µM; 340,000 tested, 0.063% active; in the data active means inhibition above about 30%, passing the limit was not always enough; inconclusive means no clear call, values can overlap the other calls;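 further: 0% = vehicle neutral wells and 100% = reference inhibitor wells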
The depositor's hits bear a star.

What do the screens show for `O=C(NCc1ccccc1Cl)c1cccc2c1C(=O)c1ccc(-c3ccc(OC(F)(F)F)cc3)cc1S2(=O)=O`?
N-glyco inh: 304.1*; esBAF inh: -3.7; Vif inh: -0.8; MITF TRPM1 HTS: -66.9; PvdQ inh: -9.9

How did O=C(CC(Nc1ccccc1)C(=O)O)c1ccccc1 (stereo unspecified) do in these assays?
N-glyco inh: -10.5; Vif inh: -0.7; MITF TRPM1 HTS: 101.2*; PvdQ inh: 7.0

What do the screens show for `O=c1c2ccccc2nc2c3ccccc3cnn12`?
N-glyco inh: 10.4; Wnt bcat act: 10.3; esBAF inh: 74.4*; Vif inh: -6.2; MITF TRPM1 HTS: 47.6; PvdQ inh: 1.3

What do the screens show for `Cc1noc(C)c1S(=O)(=O)Nc1ccc2c(c1)C(=O)N([C@@H](C)CO)C[C@@H](C)[C@H](CN(C)C(=O)CCCN(C)C)OCCCC[C@@H](C)O2`?
esBAF inh: 1.5

What do the screens show for `CCC(=O)c1ccc(OCc2ccc(C(=O)OC)o2)c(OC)c1`?
N-glyco inh: -0.7; esBAF inh: 16.0; Vif inh: -14.6; MITF TRPM1 HTS: 8.0; PvdQ inh: -7.0

How did CN(C)CCNC(=O)c1cccc2[nH]c(-c3ccncc3)nc12 do in these assays?
N-glyco inh: 68.0*; Wnt bcat act: -2.2; Vif inh: -6.1; PvdQ inh: -10.1

What do the screens show for `Fc1cccc(CSc2ncnc3c2ncn3C2CCCCO2)c1` (stereo unspecified)?
N-glyco inh: -3.7; Wnt bcat act: -0.7; esBAF inh: 82.6*; Vif inh: -4.2; MITF TRPM1 HTS: 97.6*; PvdQ inh: -8.5

Results for COc1ccc(C2OC3=C(Nc4cc(C)c(C)cc4N3)C2=O)cc1 (stereo unspecified) ?
N-glyco inh: -0.6; Wnt bcat act: 21.4; esBAF inh: 56.4*; Vif inh: 0.6; MITF TRPM1 HTS: 60.7; PvdQ inh: -13.6

Results for COc1cc(O)c(C(=O)/C=C/c2ccccc2)c(OC)c1 ?
N-glyco inh: 41.7*; Wnt bcat act: -1.6; esBAF inh: 53.1*; Vif inh: 8.3; PvdQ inh: 0.5

What do the screens show for `CCN1CCN(c2ccc(NC(=O)c3cccc(N4CCCC4=O)c3)cc2)CC1`?
N-glyco inh: -2.1; Wnt bcat act: 20.9; esBAF inh: 60.2*; Vif inh: 17.8; MITF TRPM1 HTS: 5.0; PvdQ inh: -8.1

How did CO[C@@H](C(=O)N(C)C[C@@H]1OCc2ccccc2-c2c(n(C)c3ccccc23)C(=O)N([C@H](C)CO)C[C@@H]1C)c1ccccc1 do in these assays?
esBAF inh: 2.2

Results for Cc1ccc(CNc2ccc(N3CCOCC3)cc2)cc1 ?
N-glyco inh: 3.4; Wnt bcat act: 0.1; esBAF inh: 64.3*; Vif inh: 15.3; MITF TRPM1 HTS: 11.4; PvdQ inh: -3.3

Results for COc1cc(C(=O)NCC2(c3ccccc3)CCCC2)cc(OC)c1OC ?
N-glyco inh: 0.5; Wnt bcat act: 0.5; esBAF inh: 2.9; Vif inh: -17.5; MITF TRPM1 HTS: -3.5; PvdQ inh: -16.2

What do the screens show for `CCOC(=O)c1csc(NC(=O)c2cccs2)n1`?
N-glyco inh: -3.0; Wnt bcat act: 37.2*; esBAF inh: 52.6*; Vif inh: -5.3; MITF TRPM1 HTS: 95.2*; PvdQ inh: 12.4

How did COc1ccc(C(=O)N=c2sc3c(C)ccc(OC)c3n2C)cc1OC do in these assays?
N-glyco inh: 5.3; Wnt bcat act: inconclusive; esBAF inh: 36.3; Vif inh: -0.1; MITF TRPM1 HTS: 99.0*; PvdQ inh: 4.8

What do the screens show for `COc1nc(Nc2ccc(C(C)C)cc2)nc(OC)n1`?
N-glyco inh: -0.3; esBAF inh: 57.7*; Vif inh: -5.7; MITF TRPM1 HTS: 51.1; PvdQ inh: 0.4

What do the screens show for `C[C@@H]1CN([C@H](C)CO)C(=O)c2cc(Br)cnc2O[C@H]1CN(C)C(=O)Nc1ccc(F)cc1`?
esBAF inh: -0.7

How did O=C(C[C@@H]1CC[C@@H](NC(=O)CCN2CCCCC2)[C@@H](CO)O1)NCc1ccc(Cl)c(Cl)c1 do in these assays?
esBAF inh: -3.9

What do the screens show for `N#CCC(=O)N/N=C/c1ccc(OCc2ccccc2)cc1`?
N-glyco inh: -3.1; Wnt bcat act: 8.2; esBAF inh: 4.3; Vif inh: -6.3; MITF TRPM1 HTS: 29.3; PvdQ inh: 25.4

How did NC(=O)c1cc2ccc(O)cc2oc1=Nc1ccccc1 do in these assays?
N-glyco inh: -11.5; Wnt bcat act: 15.5; esBAF inh: 30.8; Vif inh: -17.3; MITF TRPM1 HTS: 45.3; PvdQ inh: 6.1

How did CC(C)C#Cc1cnc2c(c1)C(=O)N([C@@H](C)CO)C[C@@H](C)[C@@H](CN(C)C(=O)Cc1ccccn1)O2 do in these assays?
esBAF inh: -0.9

How did COCC(=O)N1[C@H](C#N)[C@H](c2ccc(C3=CCCC3)cc2)[C@@H]1CO do in these assays?
esBAF inh: -4.5

Results for CCCCC(=O)/C=C/n1c(=S)oc2ccccc21 ?
N-glyco inh: 14.6; Wnt bcat act: 2.7; esBAF inh: 64.9*; Vif inh: 11.8; MITF TRPM1 HTS: -8.2; PvdQ inh: -20.0

Results for COc1ccccc1C#Cc1cnc2c(c1)C(=O)N([C@H](C)CO)C[C@H](C)[C@@H](CN(C)C(=O)CC1CC1)O2 ?
esBAF inh: -2.8

Results for CC(=O)Nc1ccc2c(c1)C(=O)N(C)[C@@H]1CC[C@H](CC(=O)NCC3CCCCC3)O[C@H]1CO2 ?
esBAF inh: -2.9

How did CCCN1C(=O)/C(=C/c2ccc(N3CCCC3)c(C)c2)NC1=S do in these assays?
N-glyco inh: -5.1; Wnt bcat act: 7.1; esBAF inh: 3.8; Vif inh: 147.1*; MITF TRPM1 HTS: 18.5; PvdQ inh: 4.7

Results for CN1C(=O)c2cc(NC(=O)c3cccc(F)c3)ccc2OC[C@H]2O[C@H](CC(=O)Nc3ccccc3)CC[C@H]21 ?
esBAF inh: 4.3

What do the screens show for `N/C(=N\OC(=O)c1ccc(Br)cc1)c1cccc([N+](=O)[O-])c1`?
N-glyco inh: 2.6; Wnt bcat act: 4.3; esBAF inh: 72.4*; Vif inh: -1.2; MITF TRPM1 HTS: 47.6; PvdQ inh: -3.8

How did C[C@@H]1CN([C@@H](C)CO)C(=O)c2cccc(NC(=O)C3CCCCC3)c2O[C@@H]1CN(C)C do in these assays?
esBAF inh: -1.0

Assay outcomes from PubChem.
